The record followed here is PubChem BioAssay.

Each structure is given as a SMILES string. Inconclusive results are not listed. Calls of active or inactive are those of the source.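 Rule for the calls, unless noted: active = viability at or below 30% in both replicate assays; inconclusive = viability at or below 30% in just one of the two assays; inactive = the rest.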

Assay [1] is described as follows: Her2 expression decrease, cell viability multiplex – SKBR3 breast tumor cells, AlphaScreen, ATP viability, primary screen (AID 461;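 active = Her2 level under about 52% in both replicate screens, with viability over 70% of control, limit read from the data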;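 for Her2 level: lower value means less Her2 protein in the cells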;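 for viability: percent of carrier control wells set as 100% viability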). The settings on record: SKBR3 Her2 protein level, 18-24 h, measured here: SKBR3 viability, ATP luminescence, at 10 µM.
Assay [2] has as its target Receptor tyrosine-protein kinase erbB-2 (Homo sapiens) (UniProt P04626). The description is as above. The settings on record: 18-24 h, at 10 µM, stronger effect = lower value.
Assay [3] is described as follows: reduced viability of SK-BR-3 breast cancer cells – cell-based, 24 h, human, pilot screen (AID 572;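 active = viability at or below 10% of carrier control in both of two separate runs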;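 note: compound exposure lasted between 18 and 24 h rather than exactly 24 h; 100% = carrier-treated control wells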). The settings on record: SK-BR-3 viability, CellTiter-Glo luminescence, at 10 µM, stronger effect = lower value. (In general: Cellular ATP, detected with luciferase, serves as a proxy for viable cell number.)
Assay [4] can be described thus: HUVEC growth inhibition – cell-based, human, primary screen (AID 575).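 Note: 100% = median of untreated cell wells with 0.1% DMSO on each plate.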 The settings on record: HUVEC proliferation, CellTiter-Glo luminescence, 72 h; at 10 µM; stronger effect = lower value.
The nature of assay [5]: H69AR cell proliferation blockers – human, duplicate replicates, primary screen (AID 580;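 active = viability at or under a set limit in both replicates, limit being median viability minus 3 SD, cut at about 48% in these data, passing the limit was not always enough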;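 note: 100% = mean luminescence of untreated wells and 0% = no signal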). To be noted: H69AR lung tumor cells viability, ATP luminescence, 72 h; at 10 µM; stronger effect = lower value.
Assay [6] can be described thus: MRP1 drug-resistance reversers in H69AR cells – cell-based, doxorubicin co-treatment, pilot screen (AID 601;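 active = viability loss from added drug above about 55%, and viability with drug at most 40%, in both replicates, limit read from the data, passing the limit was not always enough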). The settings on record: CellTiter-Glo, 72 h, at 10 µM; for differential viability (reversal): stronger effect = higher value.
The nature of assay [7]: yeast transport mutant growth inhibition pilot in 384-well plates, post-Golgi transport modulator project (AID 636; in the data active = inhibition above about 31%). The settings on record: absorbance 615 nm, about 18 h, stronger effect = higher value.
Assay [8] in a line: growth suppression of yeast trafficking mutant, preliminary HTS, modulators of trafficking downstream of Golgi apparatus project, 1536-format plate, OD 615 nm (AID 637; in the data active = inhibition above about 30%). The settings on record: yeast transport mutant growth, absorbance 615 nm, 18 h; stronger effect = higher value.
Assay [9] in a line: S. cerevisiae growth inhibition in permissive medium (OD615), pilot counter-assay for S. cerevisiae lifespan shortening project, permissive growth control (AID 705;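 active = growth inhibition above 25% in both replicates, a cutoff set 3 SD above the mean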). The settings on record: OD615, 24 h, at 10 µM, stronger effect = higher value.
The nature of assay [10]: S. cerevisiae growth inhibition in restrictive medium, OD615, pilot screen, restrictive growth control, yeast lifespan reduction project (AID 706;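 active = growth inhibition above a set limit, 3 SD over mean compound inhibition, in both replicates, cut at about 43% in these data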;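 note: modified DeaD lifespan yeast strain shifted to restrictive glucose medium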). To be noted: OD615, 48 h, at 10 µM, stronger effect = higher value.
Assay [11] can be described thus: doxorubicin toxicity protection in MRP-1 cells – H69AR cells, CellTiter-Glo, duplicate, MRP-1 activator project, pilot screen (AID 807;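 active = viability increase at or above a cutoff of the median across tested compounds plus 3 SD, cut at about 8.5% in these data, passing the limit was not always enough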;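 note: compound pretreatment 18-22 h then 72 h combined with doxorubicin; 0% = doxorubicin alone and 100% = vehicle without doxorubicin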). To be noted: H69AR viability with doxorubicin, CellTiter-Glo luminescence; at 10 µM; stronger effect = higher value.
Assay [12] is described as follows: viability of HCT116 without oncogenic beta-catenin – human colon tumor cells, pilot screen (AID 823;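 active = cell viability at or below a set limit in both duplicate runs, the limit being the all-compound median minus 4 SD, cut at about 23% in these data, passing the limit was not always enough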;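 note: 0% = wells killed by 20 µM Hyamine and 100% = untreated DMSO cell wells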). To be noted: HCT116 beta-catenin knockout viability, CellTiter-Glo, 60 h; at 10 µM; stronger effect = lower value.
Assay [13] is described as follows: viability of PTEN-null HCT116 cells – cell-based, HCT116 clonal line, CellTiter-Glo, pilot screen (AID 824;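 active = viability at or below 27.92% in each of two runs, the all-compound median minus 4 SD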;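 note: 0% = 20 µM Hyamine control and 100% = vehicle cell control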). To be noted: HCT116 PTEN-deleted viability, 60 h, at 10 µM, stronger effect = lower value.
A short description of assay [14]: RAM pathway blockade in budding yeast – dse1pr::URA3 reporter, 5-FOA selection, pilot screen (AID 869;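 active = inhibition over a set limit, the all-compound mean plus 3 SD, in both replicate runs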;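 note: 0% = DMSO wells with no growth and 100% = 10 µM 1-NA-PP1 with full growth; RAM network block rescues cells from 5-FOA so hits raise OD615 growth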). To be noted: S. cerevisiae dse1pr::URA3 5-FOA growth, OD615, 2 d; at 10 µM; stronger effect = higher value; strain carries analog-sensitive mutant Cbk1 kinase.
The nature of assay [15]: RAM signaling pathway blockade in yeast – S. cerevisiae, Pdr1DBD-CYC8 efflux-inhibited sensitized strain, primary screen (AID 1298;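 active = RAM network inhibition above 8.4% in each of two replicates, 3 SD over the compound average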;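 note: 0% = DMSO untreated cells without growth and 100% = 10 µM 1-NA-PP1 full growth; higher means more yeast growth rescued from 5-FOA killing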). To be noted: S. cerevisiae cbk1-as DSE1-URA3 strain, 5-FOA growth OD615, 2 d; at 50 µM; stronger effect = higher value.
The mark [16] stands for this setting: H69AR cells + 2 uM doxorubicin, measured here: viability with 2 uM doxorubicin, stronger effect = lower value.
Setting [17] is: H69AR cells, compound alone cytotoxicity.

Sequence of Receptor tyrosine-protein kinase erbB-2 (Homo sapiens) (P04626 whole entry, looked up): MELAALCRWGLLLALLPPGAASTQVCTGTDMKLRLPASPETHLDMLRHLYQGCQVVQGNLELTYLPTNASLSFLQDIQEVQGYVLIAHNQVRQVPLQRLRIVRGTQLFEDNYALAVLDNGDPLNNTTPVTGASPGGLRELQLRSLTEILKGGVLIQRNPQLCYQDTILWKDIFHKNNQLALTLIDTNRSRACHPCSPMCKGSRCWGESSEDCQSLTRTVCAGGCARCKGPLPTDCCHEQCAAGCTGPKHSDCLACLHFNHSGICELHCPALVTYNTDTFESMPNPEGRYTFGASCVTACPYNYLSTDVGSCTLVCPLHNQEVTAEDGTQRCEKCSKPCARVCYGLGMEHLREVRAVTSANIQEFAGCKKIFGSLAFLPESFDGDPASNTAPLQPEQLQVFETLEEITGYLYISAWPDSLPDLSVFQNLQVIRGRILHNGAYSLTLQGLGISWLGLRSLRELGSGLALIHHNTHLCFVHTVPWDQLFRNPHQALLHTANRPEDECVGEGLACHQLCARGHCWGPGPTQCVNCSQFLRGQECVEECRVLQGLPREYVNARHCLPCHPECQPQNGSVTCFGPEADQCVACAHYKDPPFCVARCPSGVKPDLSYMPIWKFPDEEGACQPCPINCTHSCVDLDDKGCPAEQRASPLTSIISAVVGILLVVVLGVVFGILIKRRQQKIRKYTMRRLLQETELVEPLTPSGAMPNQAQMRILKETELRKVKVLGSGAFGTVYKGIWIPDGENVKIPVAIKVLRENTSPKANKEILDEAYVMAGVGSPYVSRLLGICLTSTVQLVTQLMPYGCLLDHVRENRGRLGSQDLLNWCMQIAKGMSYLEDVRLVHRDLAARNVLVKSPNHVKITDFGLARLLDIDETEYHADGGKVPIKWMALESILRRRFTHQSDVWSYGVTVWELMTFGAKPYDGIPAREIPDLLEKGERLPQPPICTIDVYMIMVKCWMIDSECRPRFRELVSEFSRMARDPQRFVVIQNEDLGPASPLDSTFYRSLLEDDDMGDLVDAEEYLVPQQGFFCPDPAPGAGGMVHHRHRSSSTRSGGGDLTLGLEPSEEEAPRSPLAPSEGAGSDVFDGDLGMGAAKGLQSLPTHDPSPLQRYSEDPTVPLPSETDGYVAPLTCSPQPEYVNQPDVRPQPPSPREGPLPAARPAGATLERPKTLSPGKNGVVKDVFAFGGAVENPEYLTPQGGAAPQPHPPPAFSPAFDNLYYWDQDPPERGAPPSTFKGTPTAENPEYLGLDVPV

As a reminder, the viability is a read-out of living cells in per cent, often relative to untreated cells. What is called inhibition is the drop in the measured response relative to a control, in per cent. `CCN1CCN(C(CNC(=O)c2ccc3c(c2)OCO3)c2cccnc2)CC1` (stereo not given): the viability in assay [1] was 89.5%; in [3], 89.5% (inactive); in assay [4], 86.4% (inactive); in assay [5], 99.6% (inactive); in [6] (setting [16]), 90%; in [6] (setting [17]) it was 99.6%. Further, the viability is 104% (inactive) in [12] and 96.2% (inactive) in assay [13]. Besides, the Her2 level in assay [2] is 93% (inactive). Besides, the differential viability (reversal) in [6] (H69AR cells + 2 uM doxorubicin) is 9.62% (inactive). The inhibition in assay [7] was -2% (inactive); in assay [8] it was -6.23% (inactive); in [14] it was 1.35% (inactive). The values for the growth inhibition in assay [9] and in assay [10] were -12.5% (inactive) and -4.73% (inactive), respectively. The viability increase in assay [11] is 0.44% (inactive). Also, the RAM network inhibition in assay [15] is 5.59% (inactive).

Take `COC(=O)C1=C(C)Nc2ncnn2C1c1ccc(C)o1` (stereo not given): the viability in [1] is 103%; in assay [3], 103% (inactive); in assay [4], 94.5% (inactive); in assay [5], 91.7% (inactive); in [6] (setting [16]), 84.2%; in [6] (setting [17]), 91.7%. Further, the values for the viability in assay [12] and in [13] were 107% (inactive) and 101% (inactive), respectively. In assay [2], the Her2 level is 119% (inactive). Also, the differential viability (reversal) in [6] (H69AR cells + 2 uM doxorubicin) was 7.49% (inactive). Besides, the inhibition in assay [7] was 0.27% (inactive); in assay [8] it was 4.67% (inactive); in [14], 2.39% (inactive). Also, the values for the growth inhibition in assay [9] and in assay [10] were -16.6% (inactive) and -18.4% (inactive), respectively. For the same compound, the viability increase in assay [11] was -1.12% (inactive). In assay [15], the RAM network inhibition was -1% (inactive).

On to `COc1ccc(N2CCN(C(=O)C(C)(C)Oc3ccc(Cl)cc3)CC2)cc1`, for which the viability is 85% in assay [1]; 85% (inactive) in assay [3]; 76.9% (inactive) in assay [4]; 68.4% (inactive) in assay [5]; 78.6% in assay [6] (setting [16]); 68.4% in assay [6] (setting [17]). Also, the viability was 74.4% (inactive) in assay [12] and 71.7% (inactive) in assay [13]. Besides, the Her2 level in [2] is 91.5% (inactive). The differential viability (reversal) in assay [6] (H69AR cells + 2 uM doxorubicin) is -10.2% (inactive). In addition, the inhibition was -1.07% (inactive) in assay [7], -2.83% (inactive) in assay [8] and 1.45% (inactive) in assay [14]. Moreover, the growth inhibition in assay [9] was -6.29% (inactive); in assay [10], 5.29% (inactive). For the same compound, the viability increase in [11] was -4.56% (inactive). Also, the RAM network inhibition in assay [15] is 9.33% (inactive).

As to `CC(=O)c1cccc(NC(=O)CCOc2ccccc2)c1`, the viability in [1] was 96%; in assay [3], 96% (inactive); in assay [4] it was 106% (inactive); in assay [5] it was 98.3% (inactive); in assay [6] (setting [16]), 96.3%; in [6] (setting [17]), 98.3%. Further, the viability was 102% (inactive) in [12] and 95% (inactive) in [13]. For the same compound, the Her2 level in assay [2] was 121% (inactive). For the same compound, the differential viability (reversal) in assay [6] (H69AR cells + 2 uM doxorubicin) is 1.96% (inactive). For the same compound, the inhibition was 1.04% (inactive) in assay [7], -12.8% (inactive) in [8] and 1.27% (inactive) in assay [14]. The values for the growth inhibition in assay [9] and in assay [10] were 5.62% (inactive) and 4.36% (inactive), respectively. In addition, the viability increase in [11] was -1.33% (inactive). Moreover, the RAM network inhibition in assay [15] is 1.57% (inactive).

Consider `O=C(NCCc1c[nH]c2ccccc12)c1cnc2n(c1=O)CCS2`, for which the viability in assay [1] was 92%; in assay [3], 92% (inactive); in assay [4] it was 81.8% (inactive); in assay [5] it was 82% (inactive); in [6] (setting [16]), 87.1%; in assay [6] (setting [17]), 82%. The values for the viability in assay [12] and in [13] were 96.6% (inactive) and 95.7% (inactive), respectively. Further, the Her2 level in [2] is 83% (inactive). In addition, the differential viability (reversal) in [6] (H69AR cells + 2 uM doxorubicin) is -5.14% (inactive). Also, the inhibition is -3.07% (inactive) in assay [7], 1.8% (inactive) in assay [8] and 0.62% (inactive) in assay [14]. In addition, the growth inhibition in assay [9] was -5.46% (inactive); in assay [10] it was 2.1% (inactive). Also, in [11], the viability increase is -3.94% (inactive). Further, in assay [15], the RAM network inhibition is 6.77% (inactive).
